According to PubChem BioAssay (Tox21):
A number with no mark means an inactive call. Records with an inconclusive call do not appear. Entries that show only a call come without a potency. Active and inactive are the calls of the source. Unless noted, calls follow the shape of the dose curve; as a rule, active = well fitted curve in the direction sought with a large enough effect in the repeat runs; inconclusive = weak or mixed curves; inactive = no such curve, though single readings can be large; an effect the other way counts as inactive or inconclusive.

Key:
[1] = qHTS assay to identify small molecule antagonists of the estrogen related receptor (ERR) signaling pathway from Tox21 library - cell viability counter screen (AID 1224834); also: nearly all actives have a fitted effect of over 30% in size
Outline: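 ERR cells, 2,000/well; 6 h settle at 37 C/5% CO2; pin-tool compound transfer in DMSO; 17.5 h at 37 C; CellTiter-Fluor, 30 min; fluorescence intensity.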

[2] = biological target: Luciferin 4-monooxygenase (Photinus pyralis) (UniProt P08659); test: qHTS assay to identify small molecule inhibitors of firefly luciferase (AID 1224835); also: nearly all actives have a fitted effect of over 25% in size
Luciferin 4-monooxygenase (Photinus pyralis), sequence (P08659 whole entry, looked up): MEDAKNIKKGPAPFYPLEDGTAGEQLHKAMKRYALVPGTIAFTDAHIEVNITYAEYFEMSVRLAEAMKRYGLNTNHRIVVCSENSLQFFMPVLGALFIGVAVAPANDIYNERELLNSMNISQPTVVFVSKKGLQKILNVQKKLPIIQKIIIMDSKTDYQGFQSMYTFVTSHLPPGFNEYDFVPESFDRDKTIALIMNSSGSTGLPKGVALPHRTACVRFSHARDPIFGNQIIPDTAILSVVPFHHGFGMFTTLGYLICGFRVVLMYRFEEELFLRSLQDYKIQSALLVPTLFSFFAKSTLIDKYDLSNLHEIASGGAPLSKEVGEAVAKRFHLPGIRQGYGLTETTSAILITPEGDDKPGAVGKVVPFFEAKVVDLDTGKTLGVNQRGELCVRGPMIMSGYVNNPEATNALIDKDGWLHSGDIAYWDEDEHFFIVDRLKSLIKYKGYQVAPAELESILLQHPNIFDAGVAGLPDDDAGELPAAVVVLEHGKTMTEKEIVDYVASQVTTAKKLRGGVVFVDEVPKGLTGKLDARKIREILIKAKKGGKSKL
Outline: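 Quantitative HTS format; KM concentrations of both substrates. Purified P. pyralis FLuc activity quantified from luminescence images.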

[3] = qHTS assay to identify small molecule antagonists of the constitutive androstane receptor (CAR) signaling pathway - cell viability counter screen (AID 1224837); also: nearly all actives have a fitted effect of over 45% in size
Outline: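 Viability was measured with CellTiter-Fluor in a HepG2 line carrying stably transfected hCAR and a CYP2B6-2.2kb construct. Cells were exposed for 23 hr at 37 C to 15 compound concentrations with 50 nM CITCO as agonist.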

[4] = qHTS assay to identify small molecule antagonists of the estrogen related receptor signaling pathway with the pleiotropic PPARgamma coactivator (PGC) from Tox21 10K library - cell viability counter screen (AID 1224840; active = well fitted cell-killing curve with a large enough effect in the repeat runs, not every such curve was filed as active; also: nearly all actives have a fitted effect of over 40% in size)
Outline: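 Multiplexed viability counter screen in the PGC/ERR cell line: cells treated with DMSO-dissolved compounds for 17.5 hours at 37 C, then viability measured as CellTiter-Fluor fluorescence.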

[5] = biological target: Thyrotropin receptor (Homo sapiens) (UniProt P16473); test: qHTS assay to identify small molecule agonists of the thyroid stimulating hormone receptor (TSHR) signaling pathway (AID 1224843; calls by dose curve; also: nearly all actives have a fitted effect of over 45% in size)
Thyrotropin receptor (Homo sapiens), sequence (P16473 whole entry, looked up): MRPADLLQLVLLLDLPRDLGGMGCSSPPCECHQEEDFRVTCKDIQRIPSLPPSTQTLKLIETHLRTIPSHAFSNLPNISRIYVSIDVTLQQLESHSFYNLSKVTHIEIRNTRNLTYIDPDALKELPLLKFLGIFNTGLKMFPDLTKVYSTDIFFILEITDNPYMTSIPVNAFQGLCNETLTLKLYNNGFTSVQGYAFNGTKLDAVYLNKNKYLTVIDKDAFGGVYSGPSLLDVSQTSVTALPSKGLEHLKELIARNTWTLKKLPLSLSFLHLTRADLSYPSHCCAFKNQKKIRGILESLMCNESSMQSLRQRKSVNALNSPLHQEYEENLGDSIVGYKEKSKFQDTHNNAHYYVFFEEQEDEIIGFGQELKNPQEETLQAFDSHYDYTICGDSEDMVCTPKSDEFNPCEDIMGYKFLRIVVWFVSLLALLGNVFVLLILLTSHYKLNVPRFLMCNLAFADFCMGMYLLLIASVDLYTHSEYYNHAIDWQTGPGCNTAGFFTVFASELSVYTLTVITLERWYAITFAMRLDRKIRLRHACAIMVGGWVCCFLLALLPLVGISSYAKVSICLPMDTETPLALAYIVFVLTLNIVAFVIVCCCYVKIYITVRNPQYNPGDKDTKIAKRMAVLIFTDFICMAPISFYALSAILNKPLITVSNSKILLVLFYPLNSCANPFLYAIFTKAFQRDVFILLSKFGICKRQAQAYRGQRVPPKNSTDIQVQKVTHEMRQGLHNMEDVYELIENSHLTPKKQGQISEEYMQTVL
Outline: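 Compounds are titrated over 15 concentrations, in triplicate, onto TSHR-HEK293 cells seeded at 800/well. Plates sit 30 min at room temperature before cAMP-d2 and anti-cAMP cryptate are added; signal is read after a further hour.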

[6] = qHTS assay to identify small molecule agonists of H2AX (AID 1224845; active = well fitted activation curve with a large enough effect in the signal ratio in the repeat runs, not every such curve was filed as active; the % refers to the signal ratio)
Outline: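 Wild-type CHO-K1 cells plated overnight, then exposed 3 hr at 37C to compounds at 15 concentrations (0.76% DMSO). Lysed, then HTRF anti-pH2AX(S139)-cryptate/anti-H2AX-d2 detection after 24 hr at room temperature; emissions 665 and 620 nm.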

[7] = qHTS assay to identify small molecule agonists of the hypoxia (HIF-1) signaling pathway (AID 1224846; active = well fitted activation curve with a large enough effect in the signal ratio in the repeat runs, not every such curve was filed as active; the % refers to the signal ratio)
Outline: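 Compounds from the Tox21 10K library, dissolved in DMSO, are tested for induction of a hypoxia response element–controlled beta-lactamase reporter in ME-180 cells. Exposure lasts 17 hrs at 37C after a 5 hr settling period, followed by CCF4-AM FRET substrate.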

[8] = qHTS assay to identify small molecule agonists of H2AX - cell viability counter screen (AID 1224847; calls by dose curve; also: top concentration of the series differs between compounds; nearly all actives have a fitted effect of over 30% in size)
Outline: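 Compounds tested at 15 concentrations were incubated 3 hr at 37C with wild-type CHO-K1 cells; cellular ATP-based luminescence (CellTiter-Glo) indicated viability.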

[9] = qHTS RealTime-Glo MT Cell Viability Assay in HepG2 cells - 24 hour (AID 1224867); also: nearly all actives have a fitted effect of over 50% in size
Outline: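 Cell number in HepG2 cultures estimated from NanoLuc luminescence generated by metabolic reduction of a prosubstrate by living cells. The homogeneous, nonlytic format allowed repeated reads at 0, 8, 16, 24, 32 and 40 h of compound exposure.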

[10] = qHTS RealTime-Glo MT Cell Viability Assay in HEK293 cells - 32 hour (AID 1224868); also: top concentration of the series differs between compounds; nearly all actives have a fitted effect of over 50% in size
Outline: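 Homogeneous bioluminescent viability format in HEK293 cells (600 cells/well). Following 5 h at 37 C/5% CO2, 23 nL compound was pintooled; the signal was measured repeatedly during 40 h incubation.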

[11] = A CellTox Green Cytotoxicity Assay to monitor cytotoxicity in HEK293 cells - 0 hour (AID 1224869); also: nearly all actives have a fitted effect of over 50% in size
Outline: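 Cells (HEK293, 600/well) and dye reagent are dispensed together. After 5 h at 37 C, 23 nL compound is pinned in. Plates stay at 37 C for 40 h with fluorescence read at 0h, 8h, 16h, 24h, 32h and 40h.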

[12] = qHTS assay to identify small molecule antagonists of the estrogen related receptor signaling pathway with the pleiotropic PPARgamma coactivator (PGC) from Tox21 10K library (AID 1224841; call rule not given here; also: actives are mostly falling curves and most rising ones were filed inactive; nearly all actives have a fitted effect of over 50% in size)
Outline: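 Steps: plate 2,000 PGC/ERR cells per well; incubate 6 h at 37 C with 5% CO2; transfer compounds from DMSO stocks by pin tool; incubate 18 h at 37 C; add One-Glo; measure luminescence 30 min later.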

[13] = qHTS assay to identify small molecule agonists of the estrogen related receptor signaling pathway with the pleiotropic PPARgamma coactivator (PGC) from Tox21 10K library (AID 1224842); also: nearly all actives have a fitted effect of over 15% in size; also: potency is read from the fitted curve at half-maximal effect
Outline: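 PGC/ERR reporter cells (NTP line) were seeded 2,000 per well, rested 6 h at 37 C/5% CO2, then pin-dosed with compounds in DMSO for 18 h at 37 C; luciferase read by One-Glo luminescence after 30 min at room temperature.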

[14] = qHTS assay to identify small molecule agonists of the hypoxia (HIF-1) signaling pathway - cell viability counter screen (AID 1224844; calls by dose curve; also: nearly all actives have a fitted effect of over 50% in size)
Outline: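 Cytotoxicity was measured in parallel with the HRE-driven beta-lactamase readout: after 17 hrs of compound exposure at 37C, HRE-bla ME-180 cells received CellTiter-Glo and luminescence was recorded 30 min later.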

[15] = qHTS assay to identify small molecule antagonists of the estrogen related receptor (ERR) signaling pathway from Tox21 library (AID 1224848); also: nearly all actives have a fitted effect of over 50% in size
Outline: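 First, 2,000 ERR cells per well were plated and held 6 h at 37 C/5% CO2. Next, compounds in DMSO were pinned in and left 18 h at 37 C. Finally, ONE-Glo was added and luminescence read after 30 min at room temperature.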

[16] = qHTS assay to identify small molecule agonists of the estrogen related receptor (ERR) signaling pathway from Tox21 library (AID 1224849; calls by dose curve; also: nearly all actives have a fitted effect of over 15% in size); details: ERR reporter cell line, ONE-Glo luciferase, 18 h; at 92.4 µM (top of the series) unless noted
Outline: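 Cells carrying the ERR reporter were plated and allowed to settle for 6 h, exposed to library compounds for 18 h at 37 C, then lysed with ONE-Glo and luminescence measured.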

[17] = qHTS assay to identify small molecule agonists of the constitutive androstane receptor (CAR) signaling pathway - cell viability counter screen (AID 1224836); also: nearly all actives have a fitted effect of over 45% in size
Outline: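 23 h treatment, 37 C, 5% CO2. Cell line: HepG2 stably expressing hCAR with a CYP2B6-2.2kb construct. Co-treatment: PK11195, 0.75 uM final. Read-out: CellTiter-Fluor fluorescence intensity.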

[18] = biological target: Nuclear receptor subfamily 1 group I member 3 (Homo sapiens) (UniProt Q14994); test: qHTS assay to identify small molecule antagonists of the constitutive androstane receptor (CAR) signaling pathway (AID 1224838);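 also: HepG2 cells stably expressing hCAR with CYP2B6 luciferase reporter stimulated by CITCO; nearly all actives have a fitted effect of over 40% in size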
Nuclear receptor subfamily 1 group I member 3 (Homo sapiens), sequence (Q14994 whole entry, looked up): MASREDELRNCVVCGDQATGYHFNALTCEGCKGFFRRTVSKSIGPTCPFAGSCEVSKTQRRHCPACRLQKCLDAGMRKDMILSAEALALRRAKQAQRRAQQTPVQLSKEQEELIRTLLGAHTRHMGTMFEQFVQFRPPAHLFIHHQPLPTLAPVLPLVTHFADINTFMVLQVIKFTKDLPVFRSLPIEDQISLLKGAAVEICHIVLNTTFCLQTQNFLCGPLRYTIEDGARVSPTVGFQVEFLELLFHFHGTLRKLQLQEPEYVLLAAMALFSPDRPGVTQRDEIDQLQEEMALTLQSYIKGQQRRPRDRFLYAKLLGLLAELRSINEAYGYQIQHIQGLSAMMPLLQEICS
Outline: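 Antagonist mode used CITCO at a final 50 nM to activate CAR in human hepatoma HepG2 cells carrying stable hCAR and a 2.2 kb CYP2B6 promoter-luciferase construct. Compounds were tested at 15 concentrations over 24 h, with luminescence as the end point.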

[19] = biological target: Nuclear receptor subfamily 1 group I member 3 (Homo sapiens) (UniProt Q14994); test: qHTS assay to identify small molecule agonists of the constitutive androstane receptor (CAR) signaling pathway (AID 1224839); also: nearly all actives have a fitted effect of over 15% in size; also: potency is read from the fitted curve at half-maximal effect
Outline: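 Compounds tested at 15 concentrations on HepG2 cells stably harbouring hCAR and CYP2B6-2.2kb reporter constructs, co-treated with PK11195 (0.75 uM final), 24 h at 37 C; luminescent reporter signal quantified.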

Structure (SMILES) | Potency [1] | Potency [2] | outcome [3] | outcome [4] | outcome [5] | outcome [6] | outcome [7] | Potency [8] | outcome [9] | Potency [10] | Potency [11] | Potency [12] | Potency [13] | Potency [14] | Potency [15] | activity change, positive = activation [16] | outcome [17] | Potency [18] | Potency [19]
O=C(O)C1CCC1 | inactive | inactive | inactive | inactive | inactive | inactive | inactive | inactive | inactive | inactive | inactive | – | – | – | – | – | – | – | –
CC(=O)O[C@H](CC(=O)[O-])C[N+](C)(C)C | inactive | inactive | inactive | – | inactive | inactive | inactive | inactive | inactive | inactive | inactive | inactive | inactive | inactive | inactive | -2.17% | – | – | –
O=C1C(CCS(=O)c2ccccc2)C(=O)N(c2ccccc2)N1c1ccccc1 (centres undefined) | inactive | – | inactive | inactive | – | inactive | – | inactive | inactive | inactive | inactive | – | – | inactive | – | – | inactive | inactive | inactive
CC(C)COC(=O)c1ccccc1O | inactive | – | inactive | inactive | inactive | inactive | inactive | – | inactive | inactive | inactive | – | – | – | – | – | inactive | inactive | inactive
COCc1ccc(COC)cc1 | inactive | – | inactive | inactive | – | inactive | inactive | inactive | inactive | inactive | inactive | – | – | inactive | – | – | inactive | inactive | inactive
C[N+](C)(C)CC[N+]1(C)Cc2c(Cl)c(Cl)c(Cl)c(Cl)c2C1 | inactive | inactive | inactive | inactive | inactive | inactive | inactive | inactive | – | inactive | inactive | – | – | inactive | – | – | – | – | –
CC(C)[C@H](N)C(=O)OCCOCn1cnc2c(=O)[nH]c(N)nc21 | inactive | inactive | inactive | inactive | inactive | inactive | inactive | – | inactive | inactive | inactive | – | – | – | – | – | – | – | –
COc1cccc(OC)c1 | inactive | inactive | inactive | inactive | inactive | – | inactive | – | inactive | – | inactive | – | – | inactive | – | – | – | inactive | inactive
COc1ccc(N=[N+]([O-])c2ccc(OC)cc2)cc1 | inactive | – | inactive | inactive | inactive | – | inactive | – | – | inactive | inactive | – | – | inactive | – | – | inactive | inactive | 762 nM (active)
Nc1ccc2cc(S(=O)(=O)O)ccc2c1 | inactive | – | inactive | inactive | inactive | – | inactive | inactive | – | inactive | inactive | – | – | inactive | – | – | inactive | inactive | inactive
CCN1CCN(c2cc3c(cc2F)c(=O)c(C(=O)O)cn3C2CC2)CC1 | inactive | – | inactive | inactive | inactive | inactive | – | inactive | inactive | inactive | inactive | – | – | inactive | – | – | inactive | inactive | inactive
CCCOc1ccccc1-c1nc2n[nH]nc2c(=O)[nH]1 | inactive | inactive | inactive | – | inactive | inactive | – | – | – | – | inactive | – | – | inactive | – | – | – | inactive | inactive
OC1OC[C@@H](O)[C@H](O)[C@H]1O (some centres undefined) | inactive | inactive | inactive | inactive | – | inactive | inactive | inactive | inactive | – | inactive | – | – | – | – | – | – | inactive | inactive
Cc1ccc(Nc2ccc(O)c3c2C(=O)c2ccccc2C3=O)cc1 | inactive | – | inactive | inactive | – | – | inactive | inactive | inactive | – | inactive | – | – | inactive | – | – | inactive | inactive | inactive
O=S(=O)(O)c1ccccc1O | inactive | – | inactive | inactive | inactive | inactive | inactive | inactive | inactive | inactive | inactive | inactive | inactive | inactive | inactive | -0.0376% | inactive | inactive | inactive
CC(=O)c1ccc(C)cc1 | inactive | – | inactive | inactive | inactive | inactive | inactive | – | inactive | inactive | inactive | – | – | inactive | – | – | inactive | inactive | inactive
N#CCN(CC#N)CCN(CC#N)CC#N | inactive | inactive | inactive | inactive | inactive | inactive | inactive | – | inactive | inactive | inactive | – | – | – | – | – | – | inactive | inactive
CC(C)c1ccc2oc3nc(N)c(C(=O)O)cc3c(=O)c2c1 | inactive | – | inactive | inactive | inactive | – | inactive | – | – | inactive | inactive | inactive | 1330 nM (active) | inactive | inactive | 105% [at 42.5 µM] (active) | inactive | inactive | 841 nM (active)
CCO[Si](C)(OCC)OCC | inactive | inactive | inactive | – | inactive | – | inactive | – | – | inactive | inactive | inactive | inactive | inactive | inactive | 4.4% | – | inactive | inactive
